Results filed as inconclusive are left out. A number with no mark means an inactive call. Calls of active or inactive are those of the source. Unless noted, calls follow the shape of the full dose curve.

The nature of assay [1]: Primary qHTS for inhibitors of SARS-S pseudo-typed particle cell entry (AID 1479145). Also: nearly all actives have a fitted effect of over 45% in size. Also: potency is read from the fitted curve at half-maximal effect. As to activity change, negative = inhibition: series mostly up to about 57 µM; % is scaled to controls: 0 for no effect and ±100 for the full control effect. In general terms: In qHTS, concentration-response curves come from the screen itself.
Assay [2] can be described thus: Primary qHTS for Huh7 cytotoxicity: counterscreen for inhibitors of MERS-S pseudotyped particle cell entry (AID 1479147). As to activity change, negative = cytotoxicity: % is scaled to controls: 0 for no effect and ±100 for the full control effect.
Assay [3] can be described thus: Primary qHTS for inhibitors of MERS-S pseudo-typed particle cell entry (AID 1479149). Also: nearly all actives have a fitted effect of over 60% in size. Also: potency is read from the fitted curve at half-maximal effect. As to activity change, negative = inhibition: series mostly up to about 57 µM; % is scaled to controls: 0 for no effect and ±100 for the full control effect.
The nature of assay [4]: Primary qHTS for Vero E6 cytotoxicity: counterscreen for inhibitors of SARS-S pseudo-typed particle cell entry (AID 1479150). Also: potency is read from the fitted curve at half-maximal effect.
Assay [5] deals with Calcium and integrin-binding protein 1 (Homo sapiens) (UniProt Q99828). Nature of the assay: Primary qHTS for Identification of Calcium Integrin Binding Protein 1 (CIB1) Competitor (AID 1508620; active = well fitted curve in the direction sought with a large enough effect; an effect the other way counts as inactive or inconclusive;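 also: GST tagged CIB1 binding a fluorescein labelled alphaIIb integrin peptide tracer; top concentration of the series differs between compounds; % is scaled to controls: 0 for no effect and ±100 for the full control effect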). In short, it runs like this: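 Fluorescence polarization competition: CIB1-GST (1 uM final) preincubated with compound 15 min at room temperature, then FITC-labeled alphaIIb peptide (100 nM final) added for another 15 min. Polarization read at Ex 480/Em 540.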

Assay [6] in a line: Primary qHTS for inhibitors of La Crosse Virus (LACV) - induced cell death in SH-SY5Y cells (AID 1508616; active = well fitted curve in the direction sought with a large enough effect; an effect the other way counts as inactive or inconclusive;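 also: top concentration of the series differs between compounds; 0% = infected DMSO wells and 100% = uninfected DMSO wells; higher means more rescue of cells from virus-induced death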). Put shortly: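 Luminescent ATP readout (ATPLite 1step, 5 min room temperature) measured rescue from LACV-induced death after 6 days of infection at 0.01 MOI; normalized to infected DMSO wells and uninfected DMSO wells.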

Sequence of Calcium and integrin-binding protein 1 (Homo sapiens) (Q99828 whole entry, looked up): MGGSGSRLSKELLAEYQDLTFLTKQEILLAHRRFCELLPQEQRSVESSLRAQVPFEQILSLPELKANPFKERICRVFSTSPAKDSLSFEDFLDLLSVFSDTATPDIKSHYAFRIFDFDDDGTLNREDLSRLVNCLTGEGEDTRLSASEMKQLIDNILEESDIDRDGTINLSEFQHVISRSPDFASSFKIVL

Turning to `CCc1c(C)[nH]c2c1C(=O)C(CN1CCOCC1)CC2` (stereo not given), the Potency result in assay [1], in assay [2], in assay [3] and in assay [4] was “inactive” throughout.
Regarding `C=CCNC(N)=S`, the Potency result in assay [1], in assay [2], in assay [3] and in assay [4] was “inactive” throughout.
As for `CS(=O)(=O)c1ccc(C(=O)Nc2ccc(Cl)c(-c3ccccn3)c2)c(Cl)c1`, the Potency result in assay [1], in assay [2], in assay [3] and in assay [4] was “inactive” throughout.
Consider `CCOc1cc2ncc(C#N)c(Nc3ccc(OCc4ccccn4)c(Cl)c3)c2cc1NC(=O)/C=C/CN(C)C`, for which the outcome in assay [2] was “inactive [at 11.4 µM]”. Further, the activity change, negative = inhibition in assay [3] was -11.6% [at 11.4 µM]. Besides, the activity change, negative = cytotoxicity in assay [4] is -35.9% [at 11.4 µM].
Take `Cn1cncc1[C@@](N)(c1ccc(Cl)cc1)c1ccc2c(c1)c(-c1cccc(Cl)c1)cc(=O)n2C`: the Potency result in assay [2] and in assay [4] was “inactive” each time.
As for `Clc1ccccc1CN1CCc2sccc2C1`, the Potency result in assay [2], in assay [3] and in assay [4] was “inactive” in each case.
`C[C@@H](N)C(=O)O`: the Potency entry in assay [2], in assay [3] and in assay [4] was “inactive” in each case.
Consider `CNC(=O)c1ccc(N2C(=S)N(c3ccc(C#N)c(C(F)(F)F)c3)C(=O)C2(C)C)cc1F`, for which, in assay [1], the Potency was 8.91 µM (active). The Potency entry in assay [2] and in assay [4] was “inactive” each time.
In the case of `CS(=O)(=O)Nc1ccc([N+](=O)[O-])cc1Oc1ccccc1`, the Potency result in assay [2], in assay [3] and in assay [4] was “inactive” each time.
With `CC[C@H](Nc1ncnc2nc[nH]c12)c1nc2cccc(F)c2c(=O)n1-c1ccccc1`, the Potency result in assay [2], in assay [3] and in assay [4] was “inactive” throughout.
With `Nc1nc2c(ncn2CCC(CO)CO)c(=O)[nH]1`, the Potency entry in assay [1], in assay [2], in assay [3] and in assay [4] was “inactive” each time.
Regarding `C[C@@H]1CCN(C(=O)CC#N)C[C@@H]1N(C)c1ncnc2[nH]ccc12`, the Potency entry in assay [2], in assay [3] and in assay [4] was “inactive” in each case.
With `CC1=C(C/C=C(\C)CCC[C@H](C)CCC[C@H](C)CCCC(C)C)C(=O)c2ccccc2C1=O`, the Potency entry in assay [1], in assay [2] and in assay [4] was “inactive” in each case.
For `CC(C)CCCC(C)CCCC(C)CCCCC(C)CCCC(C)CCCC(C)C` (stereo not given), the Potency result in assay [2], in assay [3] and in assay [4] was “inactive” each time.
Turning to `Cc1c(C(=O)Nc2ccc(N3C[C@@H](C)O[C@@H](C)C3)nc2)cccc1-c1ccc(OC(F)(F)F)cc1`, the Potency result in assay [2] and in assay [4] was “inactive” each time. Also, the Potency in assay [3] is 20 µM (active).
`C[C@H](CN1CCCC1)C(=O)c1ccc(C(F)(F)F)cc1`: the Potency entry in assay [1], in assay [2] and in assay [4] was “inactive” each time.
As to `Cn1c(NCCN(CCO)CCCc2ccc([N+](=O)[O-])cc2)cc(=O)n(C)c1=O`, the Potency entry in assay [1], in assay [2], in assay [3] and in assay [4] was “inactive” throughout.
Regarding `Cc1nnc(C(C)C)n1C1CC2CCC(C1)N2CC[C@H](NC(=O)C1CCC(F)(F)CC1)c1ccccc1` (stereo not given in full), the Potency entry in assay [2], in assay [3] and in assay [4] was “inactive” throughout.
With `CCCCCCCCCCC(CO)CCCCCCCC` (stereo not given), the Potency entry in assay [1], in assay [2], in assay [3] and in assay [4] was “inactive” in each case.
Turning to `Cc1cn(-c2cc(NC(=O)c3ccc(C)c(Nc4nccc(-c5cccnc5)n4)c3)cc(C(F)(F)F)c2)cn1`, the Potency result in assay [2], in assay [3] and in assay [4] was “inactive” each time.
Take `CC(C)(C)c1cc(C(C)(C)C)c(NC(=O)c2c[nH]c3ccccc3c2=O)cc1O`: the Potency entry in assay [2], in assay [3] and in assay [4] was “inactive” in each case.
Turning to `CC(=O)Oc1ccccc1C(=O)O`, the Potency result in assay [1], in assay [2], in assay [3] and in assay [4] was “inactive” throughout.
For `Cc1cc(C(=O)NNCc2ccccc2)no1`, the Potency entry in assay [2], in assay [3] and in assay [4] was “inactive” throughout.
On to `N#CC[C@H](C1CCCC1)n1cc(-c2ncnc3[nH]ccc23)cn1`, for which the Potency entry in assay [2], in assay [3] and in assay [4] was “inactive” each time.
For `NC1=NC(=O)N2CC12` (stereo not given), the Potency entry in assay [1], in assay [2], in assay [3] and in assay [4] was “inactive” in each case. Also, the outcome in assay [5] was inactive.
With `CC(C)(C)C(O)/C=C/c1ccc2c(c1)OCO2` (stereo not given), the Potency result in assay [2], in assay [3] and in assay [4] was “inactive” throughout.
For the molecule `Cc1ccccc1N=Nc1ccc(N=Nc2c(O)ccc3ccccc23)c(C)c1`, the Potency result in assay [2], in assay [3] and in assay [4] was “inactive” in each case.
Turning to `CCN(CC)c1ccc(C(=C2C=CC(=[N+](CC)CC)C=C2)c2cc(S(=O)(=O)O)ccc2S(=O)(=O)[O-])cc1`, the Potency entry in assay [1] and in assay [3] was “inactive” in each case.
As for `CC(C)C[C@H](NC(=O)CNC(=O)c1cc(Cl)ccc1Cl)B(O)O`, the Potency result in assay [1] was “inactive”. Also, the Potency in assay [3] was 0.794 µM (active).
On to `Cc1ccc(C(=O)Nc2ccc(CN3CCN(C)CC3)c(C(F)(F)F)c2)cc1C#Cc1cnc2cccnn12`, for which the results for the Potency in assay [1] and in assay [4] were 3.55 µM (active) and 22.4 µM (active), respectively.
As to `C#CC(C)(CC)OC(=O)c1ccccc1C(=O)O` (stereo not given), the Potency entry in assay [2], in assay [3] and in assay [4] was “inactive” each time.
As for `COc1cc2c(cc1OC)CC(=O)N(CCCN(C)C[C@H]1Cc3cc(OC)c(OC)cc31)CC2`, the Potency result in assay [2], in assay [3] and in assay [4] was “inactive” each time.
For the molecule `CC(=O)N[C@@H](Cc1ccc(O)cc1)C(=O)O`, the Potency result in assay [2], in assay [3] and in assay [4] was “inactive” each time.
As to `Oc1c(I)cc(I)c2cccnc12`, the Potency result in assay [2] and in assay [4] was “inactive” in each case.
As to `CCOP(=O)(OCC)C(C)NC(=O)N(CCCl)N=O` (stereo not given), the Potency result in assay [2], in assay [3] and in assay [4] was “inactive” throughout. Further, in assay [5], the result was inactive.
As for `CNC(=O)c1cc(Oc2ccc(NC(=O)Nc3ccc(Cl)c(C(F)(F)F)c3)c(F)c2)ccn1`, the Potency in assay [1] was 14.1 µM (active). Also, the Potency entry in assay [2] and in assay [4] was “inactive” throughout.
For the molecule `COc1cc2nccc(Oc3ccc(NC(=O)C4(C(=O)Nc5ccc(F)cc5)CC4)cc3)c2cc1OC`, the Potency entry in assay [2] and in assay [4] was “inactive” each time.
Consider `COC(=O)c1ccc2c(C(=Nc3ccc(N(C)C(=O)CN4CCN(C)CC4)cc3)c3ccccc3)c(O)[nH]c2c1`, for which the Potency result in assay [1], in assay [2], in assay [3] and in assay [4] was “inactive” in each case.
For `CCCOC(=O)c1ccc(O)cc1`, the Potency result in assay [2], in assay [3] and in assay [4] was “inactive” each time.
On to `CC(C)C[C@H](NC(=O)[C@@H](O)[C@H](N)Cc1ccccc1)C(=O)O`, for which the Potency entry in assay [1], in assay [2], in assay [3] and in assay [4] was “inactive” in each case.
For `CN(C(=O)C(Cl)Cl)c1ccc(OC(=O)c2ccco2)cc1`, the Potency result in assay [1], in assay [2], in assay [3] and in assay [4] was “inactive” each time.
As for `O=C(c1cc(Cc2n[nH]c(=O)c3ccccc23)ccc1F)N1CCN(C(=O)C2CC2)CC1`, the Potency result in assay [2] and in assay [4] was “inactive” throughout.
Take `CCCS(=O)(=O)Nc1ccc(F)c(C(=O)c2c[nH]c3ncc(-c4ccc(Cl)cc4)cc23)c1F`: the Potency entry in assay [2] and in assay [4] was “inactive” in each case.
Consider `CCCN(CCC)c1c([N+](=O)[O-])cc(S(N)(=O)=O)cc1[N+](=O)[O-]`, for which the result in assay [6] was inactive.
